CDK5 inh: CDK5/p35 (human) kinase inhibition; inhibition, % at 10 µM; Recombinant CDK5/p35, ADP-Glo luminescence, 60 min; hit rate 0.01% among 330,000; Q00535+Q15078;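 active = highest replicate inhibition of at least 50% and at least 75% of replicates reaching 50%; inconclusive = only one of the two criteria met; inactive = both criteria failed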;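 note: plate controls were DMSO neutral control for no effect and GW8510 at 10 µM for full effect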
esBAF inh: blocks esBAF chromatin remodeling in mouse ES cells | AID 602393 | hit rate 2% among 350,000 | Bmi1-luciferase knock-in reporter, 24 h; 100% = twice the neutral-well signal | reporter increase, % at 12.5 µM; in the data active = activation above about 40%; inconclusive = no clear call, values can overlap the other calls;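 note: 0% = median of the plate's neutral control wells and 100% = double that signal; a rise in the Bmi1 reporter signal indicates esBAF inhibition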
Rtt109 Vps75: inhibitors of Candida albicans Rtt109/Vps75 histone acetyltransferase; hit rate 0.16% among 330,000; inhibition, % at 34.9 µM; purified Rtt109/Vps75, ThioGlo CoA-SH fluorescence, 4 h; Q5AAJ8; AID 540336;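 active = inhibition of at least 50% in every replicate; inconclusive = best replicate reaches 50% inhibition but some replicates fall short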
Target sequence (Q5AAJ8 whole entry, looked up): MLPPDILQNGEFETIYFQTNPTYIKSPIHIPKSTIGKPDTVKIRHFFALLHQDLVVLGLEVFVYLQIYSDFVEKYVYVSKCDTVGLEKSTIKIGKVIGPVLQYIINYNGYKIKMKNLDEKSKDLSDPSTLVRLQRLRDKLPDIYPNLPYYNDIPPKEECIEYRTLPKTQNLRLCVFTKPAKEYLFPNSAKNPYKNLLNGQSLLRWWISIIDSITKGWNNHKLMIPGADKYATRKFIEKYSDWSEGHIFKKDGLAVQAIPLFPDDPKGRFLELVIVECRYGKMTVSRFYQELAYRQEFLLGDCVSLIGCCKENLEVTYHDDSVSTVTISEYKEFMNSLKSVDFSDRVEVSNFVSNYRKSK
dFosB act: activators of mouse delta FosB homodimer; purified delta FosB, TAMRA-CDK5 oligo fluorescence polarization; percent of positive-control signal above neutral wells; activation, % at 25 µM; hit rate 0.99% among 340,000; AID 493131;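 active = mean activation above about 17%, with every replicate also reaching it, limit read from the data, passing the limit was not always enough; inconclusive = only one of the two conditions met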
Target sequence (P13346 whole entry, looked up): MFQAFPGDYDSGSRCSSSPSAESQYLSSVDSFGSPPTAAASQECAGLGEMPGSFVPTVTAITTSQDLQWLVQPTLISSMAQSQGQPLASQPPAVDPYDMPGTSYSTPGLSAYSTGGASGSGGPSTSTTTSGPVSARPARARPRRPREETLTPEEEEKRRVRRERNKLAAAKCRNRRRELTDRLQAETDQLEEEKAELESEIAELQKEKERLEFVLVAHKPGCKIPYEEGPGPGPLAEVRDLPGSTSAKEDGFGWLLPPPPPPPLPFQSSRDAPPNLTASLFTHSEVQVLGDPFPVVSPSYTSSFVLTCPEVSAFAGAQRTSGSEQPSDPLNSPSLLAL
SMARCA2 act: activators of SMARCA2 function; MG213 cells, MMTV-luciferase reporter, dexamethasone, overnight; activation, % at 9.1 µM; hit rate 1% among 370,000; AID 652017; in the data active = activation above about 7.8%;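 note: 0% = vehicle wells and 100% = reference activator wells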
DYRK1A inh: inhibitors of rat Dyrk1A kinase; Q63470; ADP-Glo luminescence, NFATc1 peptide; inhibition, % at 12.5 µM; hit rate 0.43% among 310,000; in the data active = inhibition above about 50%;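 note: plate controls were vehicle with enzyme for no effect and no enzyme for full effect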
SMARCA2 act conf: confirmation of SMARCA2 (BRM) function activators | shares compounds with SMARCA2 act | hit rate 30% among 3,500 | MG213 cells, MMTV-luciferase with dexamethasone, luminescence, overnight; MG213 cells expressing E1A, Rb sequestered; DMSO wells 0%, reference activator 100% | activation, % at 9.1 µM;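 active = activation above its plate's cutoff, the mean activation of tested wells plus 3 SD, cut at about 7.9% in these data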
GAL4-VP16 Luc: GAL4-VP16 reporter activation counter-screen | hit rate 41% among 3,500 | HEK293 GAL4-VP16 pG5luc reporter, luciferase luminescence; scaled: DMSO wells 0%, SAHA wells 100% | activation, % at 9.1 µM | AID 686939 | shares compounds with SMARCA2 act;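 active = activation above the solvent-only control well mean plus 3 SD, averaged across control plates, cut at about 5.2% in these data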
Numbers without * were called inactive; ? = inconclusive; . = no result shown. In the library only some 3.2% were active in any assay of this set; here they are far more common.

SMILES | CDK5 inh | esBAF inh | Rtt109 Vps75 | dFosB act | SMARCA2 act | DYRK1A inh | SMARCA2 act conf | GAL4-VP16 Luc
COc1cc2oc3cc(C#Cc4ccc(N)cc4)ccc3c(=O)c2cc1OC | -1.1 | -1.7 | -16.0 | -8.8 | -2.6 | -3.7 | . | .
CC(=O)c1ccc(N2CCN(S(=O)(=O)c3ccc4c(c3)NC(=O)CC(=O)N4)CC2)cc1 | 0.3 | 30.9 | -10.8 | -4.1 | 2.1 | 7.2 | . | .
CCC(=O)N1CC[C@@H]2[C@H](CO)Nc3ccc(C#Cc4ccccc4F)cc3[C@@H]21 | . | 6.2 | . | . | . | . | . | .
COc1cc(/C=C/c2nc3ccccc3s2)cc(OC)c1O | 0.0 | 40.0 | -6.8 | -3.4 | 11.1* | 6.2 | 3.0 | 2.2
CCNC(=O)[C@H]1[C@H](CO)[C@H]2Cn3c(ccc(-c4ccccc4)c3=O)[C@H]2N1CC1CC1 | . | 5.1 | . | . | . | . | . | .
COC(=O)c1sccc1NC(=O)c1ccc(C)cc1 | -0.1 | 4.0 | . | -1.8 | -3.6 | -1.3 | . | .
COc1cccc(/C=N/NC(=S)NC2CC3CC2C2C=CCC32)c1O (configuration not stated) | 0.1 | . | -1.7 | 0.4 | 1.2 | -15.1 | . | .
C[C@H](CO)N1C[C@H](C)[C@@H](CN(C)S(=O)(=O)c2cn(C)cn2)Oc2ccc(NC(=O)Cc3cn(C)c4ccccc34)cc2C1=O | . | -14.5 | . | . | . | . | . | .
CCN1[C@@H]2c3ccc(C4=CCCCC4)c(=O)n3C[C@H]1[C@H](CO)[C@H]2C(=O)N1CCCCC1 | . | -0.2 | . | . | . | . | . | .
C[C@H]1CN([C@@H](C)CO)C(=O)c2cc(-c3cccc(F)c3)cnc2O[C@@H]1CN(C)C(=O)C1CCCCC1 | . | -6.9 | . | . | . | . | . | .
CCN(CC)CCNc1ncnc2c1sc1nc(N3CCCC3)c3c(c12)CC(C)(C)OC3 | -1.9 | . | ? | 23.4* | 8.3* | 5.2 | 4.5 | 0.5
Cc1cc(C(=O)N(C)C2CCCCC2)no1 | -0.6 | -1.9 | -2.5 | 6.3 | -1.2 | -2.5 | . | .
CC(=O)N1CCCCN2[C@@H](CO)[C@@H](c3ccc(Br)cc3)[C@@H]2C1 | . | -5.6 | . | . | . | . | . | .
Oc1[nH]c2ccc(Br)cc2c1N=NC(=S)Nc1ccc(F)cc1 | -1.2 | . | -5.9 | -2.1 | -2.8 | 8.2 | . | .
Cc1cc(O)ccc1Nc1cc(-c2cccc(N(C)C)c2)ncn1 | . | 55.4* | . | . | 11.2* | . | 11.2* | 10.8*
CCOC(=O)Cc1c(C)nc2c(-c3ccccc3)c(C)nn2c1C | 0.7 | 6.3 | 1.2 | -5.7 | 11.8* | 15.2 | 2.0 | 0.6
CC(=NO)c1ccc2c(c1)Cc1cc([N+](=O)[O-])ccc1-2 | 2.8 | . | -8.6 | -10.1 | 11.6* | 45.9 | 7.8 | 4.9
CCN(CC)CCn1c2ccccc2c2nc3ccccc3nc21 | -0.7 | 78.1* | -5.8 | -32.5 | 34.2* | 12.4 | 110.5* | -1.5
COc1ccc(C2NC(C(=O)O)Cc3c2[nH]c2ccccc32)cc1OC (configuration not stated) | -1.4 | 1.2 | -0.2 | 3.0 | -0.6 | -5.0 | . | .
CN(C)CCCNC(=O)C[C@@H]1CC[C@@H](NS(=O)(=O)c2ccccc2)[C@H](CO)O1 | . | -1.0 | . | . | . | . | . | .
Cc1ccc(OCc2csc(N)n2)cc1 | 0.4 | . | 1.3 | -6.6 | 0.6 | 1.2 | . | .
O=C(COC(=O)Cc1ccc(S(=O)(=O)N2CCOCC2)s1)Nc1ccccc1 | -2.9 | -1.4 | -4.1 | -8.3 | 8.1* | -0.2 | 2.2 | 0.7
COc1ccc(S(=O)(=O)Nc2ccc3c(c2)C(=O)N([C@@H](C)CO)C[C@@H](C)[C@H](CN(C)C(=O)Nc2ccc4c(c2)OCO4)OCCCC[C@H](C)O3)cc1 | . | -6.4 | . | . | . | . | . | .
Brc1ccc(/C=N/Nc2nc3ccccc3o2)cc1 | 0.9 | ? | -5.2 | -6.4 | 9.2* | -1.2 | 3.2 | 13.7*
COc1ccc(/C=N/NC(=O)CCn2c3ccccc3c3ccccc32)cc1O | -5.9 | 7.2 | -10.3 | -12.4 | 2.2 | 7.4 | . | .
SMILES | CDK5 inh | esBAF inh | Rtt109 Vps75 | dFosB act | SMARCA2 act | DYRK1A inh | SMARCA2 act conf | GAL4-VP16 Luc
Oc1ccc(-c2csc(Nc3ncccn3)n2)c(O)c1 | -2.7 | 82.4* | 8.1 | -1.1 | 9.4* | -1.0 | 11.4* | 10.3*
O=c1cc(-c2ccc(O)cc2)oc2ccccc12 | 1.8 | 57.9* | -8.7 | -1.9 | 9.0* | 38.3 | 11.5* | 9.0*
Oc1cccc(Nc2nc(O)c(/C=C3\C=Nc4ccccc43)s2)c1 | -5.1 | 58.9* | 0.8 | 52.8* | 10.7* | 22.7 | 15.1* | 6.5*
COc1ccc(C(=O)NNc2ccccc2)cc1 | 0.0 | . | 8.7 | 4.3 | 10.2* | 4.2 | -0.7 | -0.2
CO[C@H]1CN(C)C(=O)c2cc(NC(=O)Nc3ccc(Cl)cc3)ccc2OC[C@@H](C)N(C(=O)Nc2c(C)noc2C)C[C@@H]1C | . | 7.9 | . | . | . | . | . | .
C[C@H]1CN([C@@H](C)CO)C(=O)c2cc(C#CC3CCCCC3)cnc2O[C@@H]1CN(C)S(=O)(=O)c1ccc(F)cc1 | . | -5.0 | . | . | . | . | . | .
O=C(Nc1ccc(Cl)cc1)N[C@@H]1CC[C@@H](CCNC(=O)c2ccccc2F)O[C@@H]1CO | . | -1.4 | . | . | . | . | . | .
COc1ccc(-n2sc3ccccc3c2=O)cc1 | . | -1.1 | . | . | 13.1* | . | 15.0* | 3.0
c1ccc(-c2nc3ccccc3nc2-c2ccc(CN3CCC(c4nc5ccccc5[nH]4)CC3)cc2)cc1 | . | . | . | . | 8.7* | . | -0.2 | 1.7
CCCNC(=O)C[C@@H]1CC[C@H]2[C@@H](COC[C@@H](O)CN2C(=O)c2ccccn2)O1 | . | 2.8 | . | . | . | . | . | .
Cc1cc(C(=O)Nc2cnc3ccccc3c2)ccc1[N+](=O)[O-] | -0.4 | . | -1.9 | -0.3 | 9.3* | 1.5 | 5.1 | 8.5*
Cc1ccc(C(=O)CCC(=O)OCC(=O)NNC(=O)c2ccc([N+](=O)[O-])cc2)cc1 | -0.2 | -3.7 | 7.6 | -2.0 | 9.3* | -4.1 | -0.1 | 0.6
COc1cccc(C(=O)NC(=O)Nc2cc(C)on2)c1 | 2.9 | 56.0* | -4.1 | -4.7 | 8.4* | -3.1 | 3.8 | 8.7*
Nc1c(C(=O)C2CC2)sc2nc3c(cc12)CCC3 | -7.0 | . | -34.1 | -2.6 | 8.5* | 2.9 | 13.1* | 9.7*
COc1ccccc1C#Cc1cnc2c(c1)C(=O)N([C@@H](C)CO)C[C@@H](C)[C@@H](CN(C)C(=O)CC1CC1)O2 | . | -0.7 | . | . | . | . | . | .
COc1ccc(CCn2c(-c3ccc(Cl)cc3)n[nH]c2=S)cc1OC | -1.4 | . | -22.9 | -1.4 | -0.4 | -5.2 | . | .
CCOC(=O)CCSc1nc(C)c2cc(OC)ccc2n1 | -1.6 | 10.2 | 4.5 | -8.0 | 10.4* | 4.4 | 9.0* | 11.1*
O=C1N(c2ccccc2)CCN1c1ccccc1 | -0.4 | -11.1 | 0.2 | 0.7 | 2.2 | . | . | .
Cc1noc(C)c1S(=O)(=O)Nc1ccc2c(c1)C(=O)N([C@H](C)CO)C[C@H](C)[C@H](CN(C)C(=O)CCCN(C)C)OCCCC[C@H](C)O2 | . | -1.2 | . | . | . | . | . | .
COc1ccc(NS(=O)(=O)/C=C/c2ccccc2)cc1 | . | . | -0.8 | 2.1 | 8.6* | 2.0 | -1.9 | 1.5

Compound activity from PubChem BioAssay.
